# Source: PubChem BioAssay
# TWEAK Fn14 block – inhibitors of TWEAK-Fn14 interaction signaling; TWEAK-stimulated Fn14 reporter cells, luciferase luminescence, 8 h; inhibition, % at 10 µM; 360,000 compounds, 2% hits; AID 1159606; in the data active means inhibition above about 50%
# EWS-Fli inh – blocks EWS/Fli oncoprotein-driven transcription; inhibition, % at 12.6 µM; AID 651661; A673 NR0B1-luciferase reporter, viability-normalised; 350,000 compounds, 0.67% hits;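 active means mean inhibition of at least 50% after viability correction, with every replicate also passing that limit; inconclusive means mean reaches 50% but only one of two replicates passes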;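 further: firefly luciferase signal divided by Alamar Blue viability fluorescence both relative to DMSO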
# TROY NFkB inh – blocks TROY-dependent signaling in reporter cells; Q293 LMP1-TROYcd NF-kB luciferase reporter, 4 h; inhibition, % at 10 µM; 360,000 compounds, 0.98% hits;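 active means compounds whose plate-normalised and pattern-corrected inhibition of the luciferase reporter signal at the single screening dose is 50% or more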
# LGR2 antag – blocks bursicon-induced cAMP signaling via Drosophila LGR2 | AID 720647 | 380,000 compounds, 0.35% hits | HEK293 LGR2, CRE-luciferase, bursicon-stimulated, 4 h | inhibition, % at 9.99 µM;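 active means drop in luminescence signal, shown as inhibition above about 50% in the replicate tests, limit read from the data, passing the limit was not always enough; inconclusive means probably only some replicates passing the limit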;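 further: agonist challenge used bursicon conditioned medium at about half maximal strength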
# LMP1 NFkB inh – Epstein-Barr LMP1 NF-kappaB reporter inhibition; LMP1-induced NF-kappaB luciferase reporter cells, luminescence; inhibition, % at 12.5 µM; 350,000 compounds, 0.69% hits; in the data active means inhibition above about 41%; inconclusive means no clear call, values can overlap the other calls;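 further: 0% = neutral control wells and 100% = reference inhibitor control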
# Numbers without * were called inactive; ? = inconclusive; . = no result given. A selection: hits, their analogues and other compounds. The true share with any hit is near 2.6%.
SMILES,TWEAK Fn14 block,EWS-Fli inh,TROY NFkB inh,LGR2 antag,LMP1 NFkB inh
COc1ccc(/C=N/Nc2ccc(C(=O)O)cc2)cc1OC,44.1,-37.3,-23.9,-11.1,-3.7
COc1ccc(S(=O)(=O)N(C)C[C@H]2OCCCC[C@H](C)Oc3ccc(NC(=O)Nc4c(C)noc4C)cc3C(=O)N([C@H](C)CO)C[C@@H]2C)cc1,.,-8.4,.,3.9,.
Cn1ncc2c(N3CCN(c4ccccc4F)CC3)ncnc21,-3.8,.,17.1,-13.7,-2.7
CCCCN(CC)c1nc(-c2ccncc2)nc2ccccc12,56.9*,.,26.1,.,5.8
CCOC(=O)c1sc(NC(=O)c2ccc(CC)s2)nc1C,19.2,.,-51.2,.,-46.3
CC(C)c1ccc(/C=N/Nc2ccc(C(=O)O)cc2)cc1,92.0*,74.7*,56.9*,.,3.5
COCC#Cc1cnc2c(c1)C(=O)N([C@H](C)CO)C[C@H](C)[C@@H](CN(C)C(=O)c1cccc(F)c1)O2,.,1.8,.,-3.5,.
Cc1ccc(C)c(N2CCN(C(=O)CCS(=O)(=O)c3ccc4c(c3)NC(=O)C(C)S4)CC2)c1 (stereo not drawn),71.8*,.,43.5,17.1,16.8
COc1cc(C(=O)/C=C/c2cccnc2)c([N+](=O)[O-])cc1OC,35.8,37.8,16.4,63.7*,18.3
CC(C)(C)Nc1ncnc2c1cnn2-c1ccccc1,40.0,-50.5,51.5*,-3.7,-24.1
CC(=O)c1ccc(Nc2cc(C)nc3ccc(C)cc23)cc1,-12.0,13.8,-28.0,62.2*,-31.1
c1ccc2nc(-c3nc4ccccc4o3)ccc2c1,93.6*,.,58.3*,85.3*,4.9
CCOC(=O)c1ccc(N=c2sc(C(=O)OC)cc(=O)n2Cc2ccco2)cc1,64.2*,8.2,32.0,69.5*,-16.1
N#Cc1ccc(-c2ccc(C3[C@@H]4CN(C(=O)C5CC5)C[C@H]3N4)cc2)cc1 (stereo partly drawn),.,-10.5,.,90.3*,.
S=C1Cc2ccccc2N1,72.3*,65.5*,22.3,24.1,-8.3
COc1ccc(N(C(=O)CCl)C(C(=O)NC2CCCCC2)c2cccnc2)cc1 (stereo not drawn),46.7,.,-13.4,4.9,62.4*
CCN(CC)S(=O)(=O)c1cccc(NC(=O)c2ccc(-n3nc(C)cc3C)cc2)c1,60.3*,.,47.7,33.1,7.2
CCOc1ccccc1NC(=O)Cn1c(=O)sc2ccccc21,-12.9,6.0,-0.9,4.6,64.2*
Cc1ccccc1NC(=O)Nc1ccc2c(c1)C(=O)N(C)[C@H]1CC[C@@H](CC(=O)NCC3CC3)O[C@@H]1CO2,.,0.5,.,8.1,.
O=C1/C(=C/c2cccnc2)SC(=S)N1C1CCS(=O)(=O)C1 (stereo not drawn),65.1*,.,17.0,?,6.9
C[C@@H]1CN([C@H](C)CO)C(=O)CCCn2cc(nn2)CO[C@@H]1CN(C)Cc1cccc(C(F)(F)F)c1,.,-7.3,.,8.9,.
COc1ccc(NC(=O)N(C)C[C@@H]2Oc3c(NC(=O)C4CCCCC4)cccc3C(=O)N([C@H](C)CO)C[C@@H]2C)cc1,.,-1.0,.,-8.6,.
O=C1C(Nc2cccc(O)c2)=C(N2CCCCC2)C(=O)c2ccccc21,4.1,.,9.8,.,3.5
CC(=O)COc1ncn(-c2ccccc2)n1,87.2*,.,.,.,-2.2
CN(C)CC#Cc1ccc([C@H]2[C@@H](CO)N3CCCCN(CC4CC4)C[C@@H]23)cc1,.,-9.3,.,3.9,.
SMILES,TWEAK Fn14 block,EWS-Fli inh,TROY NFkB inh,LGR2 antag,LMP1 NFkB inh
COCCCNCC1C(Oc2ccc(Cl)cc2)C(=O)N1c1ccccc1C (stereo not drawn),-28.8,.,-2.8,-5.9,75.8*
C[C@H]1CN([C@@H](C)CO)C(=O)c2cc(NC(=O)c3ccncc3)ccc2O[C@@H]1CN(C)C,.,1.8,.,-10.7,.
COCCNC(=O)C[C@@H]1C[C@@H]2c3cc(NS(=O)(=O)c4ccc(F)cc4)ccc3O[C@@H]2[C@@H](CO)O1,.,3.3,.,-6.8,.
Nc1cccc(O)c1,-9.9,-9.3,-8.2,-13.2,-5.6
COc1cc(Cl)nn(-c2ccccc2)c1=O,8.2,.,-2.3,-9.1,-11.8
C[C@H]1CN([C@@H](C)CO)C(=O)Cc2cc(NC(=O)Nc3ccc(C(F)(F)F)cc3)ccc2O[C@@H]1CN(C)Cc1ccc(C(F)(F)F)cc1,.,5.2,.,14.8,.
CN1CCCCN2[C@H](CO)[C@H](c3ccc(-c4cccnc4)cc3)[C@H]2C1,.,-5.6,.,7.4,.
O=C(CSc1nnc(-c2cccnc2)s1)Nc1ccnc2ccccc12,60.8*,.,31.7,9.1,20.9
COc1ccccc1NC(=O)N(C)C[C@@H]1Oc2cc(Br)ccc2S(=O)(=O)N([C@H](C)CO)C[C@H]1C,.,-1.4,.,-1.1,.
Cc1sc2ncnc(Sc3ccccc3C(=O)O)c2c1C,11.1,1.4,-9.3,12.7,2.6
COc1cccc(Cn2c(N)c(C#N)c3nc4ccccc4nc32)c1OC,18.0,.,65.2*,.,7.4
CCCc1cc(=O)[nH]c(SCC(=O)N2N=C(c3ccc(Cl)cc3)CC2c2ccco2)n1 (stereo not drawn),69.0*,2.1,28.7,-26.4,-6.8
COc1ccc(-c2nnc3ccc(SCC(=O)Nc4nc5ccc(C)cc5s4)nn23)cc1OC,98.4*,.,87.4*,-8.9,-16.2
COc1cc(-c2nc(-c3ccc4c(c3)-c3ccccc3S4(=O)=O)c(-c3ccccc3)[nH]2)cc(OC)c1O,58.6*,.,-8.7,.,7.2
CCOC(=O)C(=NC(C)CC)NNc1cccc(C(F)(F)F)c1 (stereo not drawn),58.4*,.,-0.5,1.6,5.4
C[C@@H]1CCCCO[C@H](CN(C)Cc2ccc3c(c2)OCO3)[C@H](C)CN([C@H](C)CO)C(=O)c2cc(NC(=O)NC3CCCCC3)ccc2O1,.,3.1,.,6.0,.
CC(=O)c1cccc(N(C(=O)c2ccco2)C(C(=O)NC2CCCC2)c2ccccc2F)c1 (stereo not drawn),53.2*,-4.5,-8.2,-2.5,-4.4
c1ccc2[nH]c(CSc3nnc(-c4ccncc4)o3)nc2c1,58.4*,.,.,.,0.9
COc1ccc(NC(=O)c2ccc(-c3ccccc3)cc2)cc1S(=O)(=O)N1CCOCC1,2.6,11.4,36.5,15.1,51.4*
Nc1ccc(C(=O)Nc2nc3ccccc3s2)cc1,62.2*,24.8,-13.4,-13.3,-31.1
CC(C)N1C(=O)S/C(=C/c2ccc(Sc3nc4ccccc4[nH]3)o2)C1=O,89.3*,0.8,58.8*,32.5,26.3
C[C@H]1CN([C@@H](C)CO)C(=O)Cc2cc(NS(=O)(=O)c3ccccc3)ccc2O[C@H]1CN(C)C(=O)Nc1ccc2c(c1)OCO2,.,-14.6,.,13.1,.
COc1cc(C2c3cc4c(cc3OC(N3CCOCC3)C2C)OCO4)cc(OC)c1OC(C)=O (stereo not drawn),4.9,0.6,9.6,5.8,-1.5
Cc1noc(C)c1S(=O)(=O)Nc1ccc2c(c1)C(=O)N([C@H](C)CO)C[C@@H](C)[C@@H](CN(C)C(=O)c1ccncc1)OCCCC[C@H](C)O2,.,-7.7,.,-11.7,.
C[C@H]1CN([C@@H](C)CO)C(=O)Cc2cc(NS(=O)(=O)c3ccccc3)ccc2O[C@H]1CN(C)S(=O)(=O)c1cccs1,.,2.6,.,-1.4,.
Clc1ccc(-n2ncc3c(NCc4cccnc4)ncnc32)cc1Cl,19.1,.,51.0*,-67.1,-29.1
C/C=C/c1ccc2c(c1)O[C@H](CN(C)C(=O)Cc1cccnc1)[C@H](C)CN([C@@H](C)CO)S2(=O)=O,.,-9.1,.,3.5,.
c1ccc(-c2csc3ncnc(NCCCN4CCOCC4)c23)cc1,19.8,.,26.1,.,4.0
Cc1ccccc1-c1ccc2c(c1)O[C@@H](CN(C)C)[C@H](C)CN([C@@H](C)CO)S2(=O)=O,.,17.2,.,-2.9,.
COc1cc(-c2nc3ccccc3s2)ccc1O,-17.4,.,-17.3,.,-3.5
